In the supplement of paper PMC4709259:
Counter-ions that a name gives are not always drawn. ± gives the standard deviation.

System: Jurkat
Assay: mean cell size (FSC-A) relative to DMSO control (fraction of control); higher = larger cells
Conditions: 48 h
Summary of the method: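 Jurkat cells at 600 cells/µl were incubated for 1 h and then treated for 48h with the Enzo Screen-Well FDA Approved Drug Library v2.0 at 25µM, with DMSO at 0.9% (v/v) final. Compounds that reduced counts below 20% of controls were retested in 10-fold dilutions down to 25nM. Cell count and mean cell size, taken as forward scatter area, were measured by flow cytometry relative to solvent-only controls. Each plate carried 6-12 controls, and values are means of 3 biological replicates.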

Row | SMILES | mean cell size
1 | CO/N=C(\C(=O)N[C@@H]1C(=O)N2C(C(=O)OC(C)OC(C)=O)=C(COC(N)=O)CS[C@H]12)c1ccco1 (stereo partly drawn) [Cefuroxime Axetil] (concentration: 25 µM) | 0.99 ± 0.028
2 | CNCCCC1c2ccccc2C=Cc2ccccc21 [Protriptyline·HCl] (concentration: 25 µM) | 1.05 ± 0.019
3 | Cc1c2oc3c(C)ccc(C(=O)N[C@@H]4C(=O)N[C@H](C(C)C)C(=O)N5CCC[C@H]5C(=O)N(C)CC(=O)N(C)[C@@H](C(C)C)C(=O)O[C@@H]4C)c3nc-2c(C(=O)N[C@@H]2C(=O)N[C@H](C(C)C)C(=O)N3CCC[C@H]3C(=O)N(C)CC(=O)N(C)[C@@H](C(C)C)C(=O)O[C@@H]2C)c(N)c1=O [Dactinomycin (= Actinomycin D)] (concentration: 25 nM) | 0.784 ± 0.019
4 | Cc1cc(C2CCCCC2)n(O)c(=O)c1 [Ciclopirox] (concentration: 2.5 µM) | 1.14 ± 0.032
5 | C[C@@H](NCCCc1cccc(C(F)(F)F)c1)c1cccc2ccccc12 [Cinacalcet·HCl] (concentration: 25 µM) | 1.03 ± 0.051
6 | CCCCCCCCCC(=O)N[C@@H](Cc1c[nH]c2ccccc12)C(=O)N[C@H](CC(N)=O)C(=O)N[C@@H](CC(=O)O)C(=O)N[C@@H]1C(=O)NCC(=O)N[C@@H](CCCN)C(=O)N[C@@H](CC(=O)O)C(=O)N[C@H](C)C(=O)N[C@@H](CC(=O)O)C(=O)NCC(=O)N[C@H](CO)C(=O)N[C@@H]([C@H](C)CC(=O)O)C(=O)N[C@@H](CC(=O)c2ccccc2N)C(=O)O[C@@H]1C [Daptomycin] (concentration: 25 µM) | 0.975 ± 0.025
7 | CCOc1cc(CC(=O)N[C@@H](CC(C)C)c2ccccc2N2CCCCC2)ccc1C(=O)O [Repaglinide] (concentration: 25 µM) | 1.03 ± 0.022
8 | CCCCC1=NC2(CCCC2)C(=O)N1Cc1ccc(-c2ccccc2-c2nnn[nH]2)cc1 [Irbesartan] (concentration: 25 µM) | 0.959 ± 0.06
9 | NNc1nncc2ccccc12 [Hydralazine·HCl] (concentration: 25 µM) | 0.98 ± 0.075
10 | Cc1ccnc2c1NC(=O)c1cccnc1N2C1CC1 [Nevirapine] (concentration: 25 µM) | 0.924 ± 0.051
11 | CNCC[C@@H](Oc1ccccc1C)c1ccccc1 [Atomoxetine·HCl] (concentration: 25 µM) | 0.996 ± 0.05
12 | CCc1cc(C(N)=S)ccn1 [Ethionamide] (concentration: 25 µM) | 1.05 ± 0.03
13 | CN1CCC(=C2c3ccccc3C=Cc3ccccc32)CC1 [Cyproheptadine·HCl Sesquihydrate] (concentration: 25 µM) | 0.935 ± 0.027
14 | Nc1nc(/C(=C/CC(=O)O)C(=O)N[C@@H]2C(=O)N3C(C(=O)O)=CCS[C@H]23)cs1 [Ceftibuten] (concentration: 25 µM) | 0.925 ± 0.016
15 | C=C(CC)C(=O)c1ccc(OCC(=O)O)c(Cl)c1Cl [Ethacrynic Acid] (concentration: 25 µM) | 0.924 ± 0.015
16 | N[C@@H]1CONC1=O [Cycloserine] (concentration: 25 µM) | 0.966 ± 0.013
17 | NCCC(O)(P(=O)(O)O)P(=O)(O)O [Pamidronate Disodium  Pentahydrate (Pamidronic Acid)] (concentration: 25 µM) | 0.967 ± 0.034
18 | CC(C)c1ccc2oc3nc(N)c(C(=O)O)cc3c(=O)c2c1 [Amlexanox] (concentration: 25 µM) | 0.923 ± 0.018
19 | O=NN(CCCl)C(=O)NCCCl [Carmustine] (concentration: 25 µM) | 1.066 ± 0.0089
20 | CCCCc1nc(Cl)c(CO)n1Cc1ccc(-c2ccccc2-c2nnn[nH]2)cc1 [Losartan Potassium] (concentration: 25 µM) | 0.922 ± 0.041
21 | CC(=O)O[C@H]1C[C@@H]2CC[C@@H]3[C@H](CC[C@@]4(C)[C@H]3C[C@H]([N+]3(C)CCCCC3)[C@@H]4OC(C)=O)[C@@]2(C)C[C@@H]1N1CCCCC1 [Vecuronium Bromide] (concentration: 25 µM) | 0.858 ± 0.043
22 | CN[C@H]1CC[C@@H](c2ccc(Cl)c(Cl)c2)c2ccccc21 [Sertraline·HCl] (concentration: 2.5 µM) | 1.008 ± 0.0063
23 | CC(=O)OCC(=O)[C@@]1(O)CC[C@H]2[C@@H]3CCC4=CC(=O)CC[C@]4(C)[C@H]3C(=O)C[C@@]21C [Cortisone Acetate] (concentration: 25 µM) | 1.01 ± 0.028
